Assay results published in the supplement of paper PMC12645437, “Orthogonal IMiD-Degron Pairs Induce Selective Protein Degradation in Cells” (ACS Chemical Biology, 2025).
Over roughly 8,300 sequences, “log2 fold change of degron read counts, EGFP-low vs EGFP+ sorted cells (limma voom), compound-induced degradation” has its median near -1.1; the highest 2% begin near 3.2. The sample as a whole holds a higher share of the highest values than the screen did.

T1: CRBN, Q96SW2
T1 chain: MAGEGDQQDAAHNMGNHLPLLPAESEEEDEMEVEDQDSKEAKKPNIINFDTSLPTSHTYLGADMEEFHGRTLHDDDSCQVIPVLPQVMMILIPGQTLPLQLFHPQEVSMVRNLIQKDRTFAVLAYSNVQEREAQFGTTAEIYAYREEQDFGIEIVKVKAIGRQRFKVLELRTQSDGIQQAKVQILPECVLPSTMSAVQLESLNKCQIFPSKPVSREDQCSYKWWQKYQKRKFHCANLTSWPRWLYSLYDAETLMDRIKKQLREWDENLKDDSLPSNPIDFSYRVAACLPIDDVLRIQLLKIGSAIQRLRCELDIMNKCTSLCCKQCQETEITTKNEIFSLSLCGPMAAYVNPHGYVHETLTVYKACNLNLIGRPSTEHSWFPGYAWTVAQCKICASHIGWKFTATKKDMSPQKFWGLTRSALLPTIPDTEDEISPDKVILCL


Target: T1, CRBN, Q96SW2
Experiment: log2 fold change of degron read counts, EGFP-low vs EGFP+ sorted cells (limma voom), compound-induced degradation; higher = more compound-induced degradation of the degron-EGFP fusion; degrons are variants of IKZF1/3 zinc finger 2; compound dose not given here
Conditions: Jurkat, 18 h
[1] = compound: compound 19 (5-tert-butyl-thalidomide)
[2] = compound: compound 22 (5-morpholino-thalidomide)
[3] = compound: compound 33 (diphenyl IMiD analogue)
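Further: pooled lentiviral library of zinc finger degron-EGFP fusions in mCherry-positive Jurkat cells, FACS-sorted after compound exposure, with degron abundance counted by next-generation sequencing.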

Sequence	log2 fold change of degron read counts [1]	log2 fold change of degron read counts [2]	log2 fold change of degron read counts [3]	log2 fold change of degron read counts (compound: thalidomide)
FFCPICGRAFTQKGNLLRHIKL [46F_47F_49P_50I_52G_53R_54A_55F_67L_, Q9UKT9]	-0.764	-1.23	-0.0789	-1.31
FICPVCGAYFTQKGNLLRHIKL [46F_47I_49P_50V_52G_53A_54Y_55F_67L_, Q9UKT9]	-0.575	1.65	1.98	1.66
FHCEVCGAWFTQKGNLLRHIKL [46F_47H_49E_50V_52G_53A_54W_55F_67L_, Q9UKT9]	-1.47	-1.81	-0.825	-1.89
LDCEICGFICTQKGNLLRHIKL [46L_47D_49E_50I_52G_53F_54I_55C_67L_, Q9UKT9]	-0.803	-0.92	-0.72	-0.457
LRCPICGFDCTQKGNLLRHIKL [46L_47R_49P_50I_52G_53F_54D_55C_67L_, Q9UKT9]	-1.49	-1.07	0.189	0.67
LRCNQCGFACTQKGNLLRHIKL [46L_47R_49N_50Q_52G_53F_54A_55C_67L_, Q9UKT9]	-1.46	-1.7	-0.712	-0.94
FWCDQCGAQFTQKGNLLRHIKL [46F_47W_49D_50Q_52G_53A_54Q_55F_67L_, Q9UKT9]	0.249	2.32	-0.8	-1.65
FCCEICGHVFTQKGNLLRHIKL [46F_47C_49E_50I_52G_53H_54V_55F_67L_, Q9UKT9]	-2.85	-3.23	-2.09	-2.16
FLCPICGAAFTQKGNLLRHIKL [46F_47L_49P_50I_52G_53A_54A_55F_67L_, Q9UKT9]	1.31	0.494	1.82	1.59
FCCPICGAAFTQKGNLLRHIKL [46F_47C_49P_50I_52G_53A_54A_55F_67L_, Q9UKT9]	3.34	2.84	2.48	2.21
FTCPICGAAFTQKGNLLRHIKL [46F_47T_49P_50I_52G_53A_54A_55F_67L_, Q9UKT9]	2.48	2.97	2.48	2.67
FDCPICGAAFTQKGNLLRHIKL [46F_47D_49P_50I_52G_53A_54A_55F_67L_, Q9UKT9]	2.39	0.645	1.79	2.2
FACPICGAAFTQKGNLLRHIKL [46F_47A_49P_50I_52G_53A_54A_55F_67L_, Q9UKT9]	3.73	2.93	1.69	1.69
FMCPICGAAFTQKGNLLRHIKL [46F_47M_49P_50I_52G_53A_54A_55F_67L_, Q9UKT9]	2.31	2.47	2.94	2.32
FICNVCGAIFTQKGNLLRHIKL [46F_47I_49N_50V_52G_53A_54I_55F_67L_, Q9UKT9]	-2.95	-2.03	0.29	-1.36
FVCNQCGRVFTQKGNLLRHIKL [46F_47V_49N_50Q_52G_53R_54V_55F_67L_, Q9UKT9]	-2.6	-2.87	-2.56	-2.9
FLCDVCGAGFTQKGNLLRHIKL [46F_47L_49D_50V_52G_53A_54G_55F_67L_, Q9UKT9]	-0.0363	-1.56	-0.558	-1.42

Sequence	log2 fold change of degron read counts [1]	log2 fold change of degron read counts [2]	log2 fold change of degron read counts [3]	log2 fold change of degron read counts (compound: thalidomide)
FMCDICGAQFTQKGNLLRHIKL [46F_47M_49D_50I_52G_53A_54Q_55F_67L_, Q9UKT9]	-1.1	-0.152	2.21	-0.153
FNCNQCGRFFTQKGNLLRHIKL [46F_47N_49N_50Q_52G_53R_54F_55F_67L_, Q9UKT9]	-1.77	-2.76	-1.9	-1.6
FRCPICGHIFTQKGNLLRHIKL [46F_47R_49P_50I_52G_53H_54I_55F_67L_, Q9UKT9]	-2.22	-2.81	-1.62	-1.42
FLCEICGHQFTQKGNLLRHIKL [46F_47L_49E_50I_52G_53H_54Q_55F_67L_, Q9UKT9]	-3.24	-3.62	-3.53	-2.18
LKCPICGFDCTQKGNLLRHIKL [46L_47K_49P_50I_52G_53F_54D_55C_67L_, Q9UKT9]	-1.99	-1.82	-1.08	-0.789
FGCEICGHGFTQKGNLLRHIKL [46F_47G_49E_50I_52G_53H_54G_55F_67L_, Q9UKT9]	-2.33	-2.62	-2.89	-2.42
FLCPICGRFFTQKGNLLRHIKL [46F_47L_49P_50I_52G_53R_54F_55F_67L_, Q9UKT9]	-1.24	-1.32	0.143	0.16
FCCPICGASFTQKGNLLRHIKL [46F_47C_49P_50I_52G_53A_54S_55F_67L_, Q9UKT9]	3.32	2.71	2.44	2.37
FSCPICGASFTQKGNLLRHIKL [46F_47S_49P_50I_52G_53A_54S_55F_67L_, Q9UKT9]	3.35	2.78	2.17	2.01
FECPICGASFTQKGNLLRHIKL [46F_47E_49P_50I_52G_53A_54S_55F_67L_, Q9UKT9]	2.15	-0.116	2.38	3.32
FECNICGASFTQKGNLLRHIKL [46F_47E_49N_50I_52G_53A_54S_55F_67L_, Q9UKT9]	-0.173	-1.42	0.849	1.86
FICPICGASFTQKGNLLRHIKL [46F_47I_49P_50I_52G_53A_54S_55F_67L_, Q9UKT9]	-0.0282	2.87	1.99	2.6
FVCPICGASFTQKGNLLRHIKL [46F_47V_49P_50I_52G_53A_54S_55F_67L_, Q9UKT9]	0.995	2.78	2.19	3.08
FACPICGASFTQKGNLLRHIKL [46F_47A_49P_50I_52G_53A_54S_55F_67L_, Q9UKT9]	3.73	2.44	1.48	1.61
FRCPICGASFTQKGNLLRHIKL [46F_47R_49P_50I_52G_53A_54S_55F_67L_, Q9UKT9]	1.96	1.71	1.79	1.78
FMCPICGASFTQKGNLLRHIKL [46F_47M_49P_50I_52G_53A_54S_55F_67L_, Q9UKT9]	1.54	2.45	2.91	2.41
FCCNICGASFTQKGNLLRHIKL [46F_47C_49N_50I_52G_53A_54S_55F_67L_, Q9UKT9]	1.56	1.91	1.76	1.41
